Reference: PubChem BioAssay (NCI)
About 83,000 compounds went through this panel and 20% of them were active in at least one assay; those are over-represented in the sample as a whole.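 Note: values are percent growth. 100 is the growth of untreated cells, values between 100 and 0 indicate rising inhibition; between -100 and 0 indicates cell death.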 Values without a mark were called inactive. Calls of active or inactive are those of the source. How the source made its calls: active means growth percent below 10; inactive means the rest.

Tests used:
Assay in all cases: NCI-60 one-dose screen, 48 h (100 = growth as untreated, 0 = no growth, -100 = all killed)
Details in all cases: 10 µM
NCI-H23 lung = system: NCI-H23 lung
NCI-H226 lung = system: NCI-H226 lung
NCI-H322M lung = system: NCI-H322M lung
HOP-62 NSCLC = system: HOP-62 NSCLC
NCI-H460 lung = system: NCI-H460 lung
NCI-H522 lung = system: NCI-H522 lung
A549/ATCC NSCLC = system: A549/ATCC NSCLC
786-0 renal = system: 786-0 renal
COLO 205 colon = system: COLO 205 colon
DU-145 prostate = system: DU-145 prostate
MALME-3M melanoma = system: MALME-3M melanoma
MDA-MB-231 breast = system: MDA-MB-231 breast
SF-268 CNS = system: SF-268 CNS
SF-295 CNS = system: SF-295 CNS
SF-539 CNS = system: SF-539 CNS
UACC-257 melanoma = system: UACC-257 melanoma
M14 melanoma = system: M14 melanoma
HCT-15 colon = system: HCT-15 colon
K-562 leukemia = system: K-562 leukemia
RXF 393 renal = system: RXF 393 renal

SMILES	growth (NCI-H23 lung)	growth (NCI-H226 lung)	growth (NCI-H322M lung)	growth (HOP-62 NSCLC)	growth (NCI-H460 lung)	growth (NCI-H522 lung)	growth (A549/ATCC NSCLC)	growth (786-0 renal)	growth (COLO 205 colon)	growth (DU-145 prostate)	growth (MALME-3M melanoma)	growth (MDA-MB-231 breast)	growth (SF-268 CNS)	growth (SF-295 CNS)	growth (SF-539 CNS)	growth (UACC-257 melanoma)	growth (M14 melanoma)	growth (HCT-15 colon)	growth (K-562 leukemia)	growth (RXF 393 renal)
O=C(O)CN1C(=O)c2cccc3cccc(c23)C1=O	101%	96.5%	102%	97.4%	110%	94.1%	95.4%	91.7%	105%	117%	102%	85.1%	122%	99.7%	98.7%	98.2%	99.6%	108%	–	–
COc1ccc(NC(=O)CSc2nc3ccccc3c(=O)n2CCc2ccccc2)cc1	92.2%	93.9%	81.5%	48.3%	75.5%	105%	75.1%	95.3%	95.5%	101%	60.3%	61.5%	53.7%	91.5%	79.5%	87.9%	75.3%	92.1%	–	–
Cc1ccc2oc3nc(C)c(C(=O)NCc4ccccc4)cc3c(=O)c2c1	83.8%	104%	76.8%	100%	41.4%	76.7%	73.5%	55.6%	23.8%	86.9%	–	88.8%	95.3%	41.9%	99.3%	69.2%	29%	78.8%	18.4%	120%
COC(=O)c1c(-c2ccccc2)csc1NC(=O)c1c(-c2ccccc2)noc1C	61.4%	49.6%	56.6%	52.1%	-15.3% (active)	36.1%	-18.6% (active)	24.1%	60.6%	39.7%	–	59.2%	36.5%	43.8%	33.2%	45.5%	52.3%	14.5%	18.5%	38.8%
O=c1cc(-c2ccccc2)[nH]n1-c1nc2ccccc2[nH]1	56.1%	67.7%	49.9%	48%	20.7%	21.6%	30.7%	50.1%	106%	61.1%	–	73%	60.2%	21.6%	47.6%	75.6%	41.8%	30.7%	10.1%	52.2%
CCN(CC)CCC(CNc1c(C)cnc2cc(Cl)ccc12)c1ccc(Cl)c(Cl)c1 (configuration not stated)	63.7%	85.9%	51.8%	68.8%	63.8%	49.2%	–	60.2%	-56.5% (active)	73.8%	-52% (active)	25.5%	71.8%	65.4%	20.9%	-49.6% (active)	-64.5% (active)	32.3%	1.52% (active)	–
N#CCCN1C/C(=C/c2ccc(Br)cc2)C(=O)/C(=C/c2ccc(Br)cc2)C1	-30.8% (active)	-77.6% (active)	-23.2% (active)	-59.4% (active)	-55.2% (active)	-68.4% (active)	–	-67.9% (active)	-93.9% (active)	-48.4% (active)	-48.4% (active)	-39.4% (active)	-36.2% (active)	-20.2% (active)	-55.1% (active)	-33.5% (active)	-55.1% (active)	0.513% (active)	3.42% (active)	-89.1% (active)
COc1cc(NC(=O)CSc2nc3ccccc3c(=O)n2CCc2ccccc2)cc(OC)c1OC	26.6%	-0.963% (active)	27.7%	9.57% (active)	-30.2% (active)	-23.9% (active)	24.9%	-80.1% (active)	29.9%	45.9%	–	-17% (active)	13.9%	51.6%	-50% (active)	39.2%	41.9%	89%	–	–
COc1cc2c(cc1OC)N(CCO)C1=C(C(=O)OC1)C2c1ccc(Cl)c(Cl)c1 (configuration not stated)	104%	103%	95.2%	98%	104%	77.4%	–	93.5%	116%	109%	–	96.8%	100%	103%	99.3%	103%	112%	98.2%	88.7%	97.8%
Cn1c([N+](=O)[O-])cnc1/C=C1\Oc2cc(Cl)ccc2C1=O	-22.8% (active)	59.5%	60.4%	16.5%	-32.1% (active)	-53.8% (active)	–	-6.4% (active)	-52.9% (active)	-18.3% (active)	-56.7% (active)	-27.7% (active)	-37.4% (active)	38.5%	28%	-42% (active)	-34.7% (active)	3.55% (active)	35.8%	-66.8% (active)
Nc1ncn([C@@H]2O[C@H](CO)[C@@H](O)[C@H]2O)c(=O)n1	37.2%	45.9%	15.9%	2.42% (active)	-1.73% (active)	4.49% (active)	16.5%	23.8%	6.61% (active)	11.5%	–	-3.92% (active)	33.8%	28.4%	3.27% (active)	48%	19.7%	22.9%	–	–
N#Cc1cc(-c2cc3ccccc3o2)oc1N	11.4%	17.4%	2.76% (active)	20%	9.76% (active)	-4.4% (active)	-5.69% (active)	11.7%	12.9%	–	-5.2% (active)	-27.1% (active)	29%	-28.1% (active)	-45% (active)	–	26.4%	9.98% (active)	2.52% (active)	–
COc1ccc(CN2CCC(N3CCCC3=O)c3cc(Cl)ccc32)cc1 (configuration not stated)	96%	114%	104%	98.3%	110%	75.6%	–	109%	110%	116%	88.6%	123%	108%	124%	110%	112%	97%	104%	106%	126%
CCCCOC(=O)Oc1ccc(C(=O)Oc2ccc(OCC)cc2)cc1	99.9%	92.7%	98.6%	113%	106%	82.7%	–	96.7%	118%	97.7%	109%	97.9%	95.5%	109%	86.2%	99.5%	96.7%	102%	109%	102%
CCN(CC)CCSCCN(CC)CC	102%	101%	109%	108%	102%	84.1%	–	102%	106%	109%	106%	118%	106%	101%	97%	97.6%	111%	97.9%	100%	104%
O=C1NC(=O)c2ncccc21	101%	96.3%	106%	109%	111%	171%	–	102%	114%	113%	114%	116%	103%	89.7%	101%	102%	99.9%	101%	107%	–
Cc1[nH]nc2c1C(c1cnn(C)c1)C(C#N)=C(N)O2 (configuration not stated)	101%	105%	96.9%	97.9%	104%	80.4%	–	102%	114%	110%	95.8%	117%	105%	105%	99.3%	98.3%	100%	99.6%	93.6%	106%
